In PubChem BioAssay AID624167 (Sanford-Burnham Center for Chemical Genomics, 2012):

Experiment: inhibition of PEG-3 promoter-driven reporter – cell-based, HeLa, luciferase, CREF/GAPDH counter-screen panel, dose response (AID 624167)
Conditions: CREF/GAPDH counter-screens; run 1, dose range 1, at 100 µM (top of the series)

Which inhibition does the source give for `O=C(N/N=C/c1cc([N+](=O)[O-])ccc1O)c1ccc(COc2ccc3c(c2)CCC3)o1` here?
Its inhibition is 27.1%.

For `Cc1nc(C)c(C(=O)N/N=C/c2cc(Br)ccc2O)s1`, which inhibition is on record?
Its inhibition is -7.82%.

With `CS(=O)(=O)Nc1cccc(NC(=O)C2Cc3c(-c4ccccc4)ccnc3O2)c1` (stereo not drawn) as the compound, how does the inhibition read?
The inhibition was 0.156%.

For `CCN(CC)S(=O)(=O)c1cccc(C(=O)N/N=C(\C)c2ccc(O)cc2O)c1`, which inhibition is on record?
The inhibition was -75.3%.

For `CCOC(=O)c1c(SCCN2CCCCC2)n(-c2ccccc2)c(=S)n(-c2ccccc2)c1=O`, which inhibition is on record?
The inhibition was 97%.

With `CCCCCCCNC(=O)C1(CC2CC(c3cccc(Br)c3)=NO2)CCNCC1` (stereo not drawn) as the compound, how does the inhibition read?
Its inhibition is 95%.

For `CC1=CC2C(C(O)CC3(C)C2CC(C)C32OCOC23COCO3)C2(C)C/C(=C\O)C(=O)C=C12` (stereo not drawn), which inhibition is on record?
The inhibition was 99.5%.

Which inhibition does the source give for `CN(C)CC1CCC/C(=C\c2ccc(OC(=O)c3ccc(Cl)cc3)cc2)C1=O` (stereo not drawn) here?
The inhibition was 76%.

Which inhibition does the source give for `O=C(O)c1ccc(N/N=C/c2ccc3nccnc3c2)cc1` here?
Its inhibition is 99%.

Which inhibition does the source give for `CCCC(=O)NC(c1ccc(C)cc1)c1ccc2cccnc2c1O` (stereo not drawn) here?
The inhibition was 43.4%.

Which inhibition does the source give for `CCCC(=O)NC(c1ccccc1)c1ccc2cccnc2c1O` (stereo not drawn) here?
The inhibition was 26.9%.

With `O=C(CNC(=O)C(c1ccccc1)c1ccccc1)N/N=C/c1ccc(O)cc1O` as the compound, how does the inhibition read?
Its inhibition is 30.2%.

Which inhibition does the source give for `CCSc1nc2ccccc2n1C(=O)/C=C\c1ccc(OC)c(OC)c1` here?
Its inhibition is 77.4%.

For `COc1cccc(OC)c1C(=O)Nc1cc(C)nn1-c1nc2ccccc2[nH]1`, which inhibition is on record?
The inhibition was 50.8%.

For `O=C(O)c1ccc(N/N=C/c2ccc3c(c2)OCO3)cc1`, which inhibition is on record?
The inhibition was 96.9%.

For `COc1ccc(Nc2ncnc3ccc(Br)cc23)c(OC)c1`, which inhibition is on record?
Its inhibition is 90.8%.

With `Cc1ccc(OCC(=O)c2cc(C)n(Cc3ccco3)c2C)c([N+](=O)[O-])n1` as the compound, how does the inhibition read?
The inhibition was 70.8%.

With `Cc1ccc(-n2c(N)c(C(=O)Nc3c(C)n(C)n(-c4ccccc4)c3=O)c3nc4ccccc4nc32)cc1` as the compound, how does the inhibition read?
The inhibition was 77.5%.

Which inhibition does the source give for `Cc1ccc(C(C[N+](=O)[O-])Sc2ccc(N)cc2)cc1` (stereo not drawn) here?
The inhibition was 98.3%.

Which inhibition does the source give for `CCc1ccc(/C=C2\SC(=S)N(CCCC(=O)Nc3ccccn3)C2=O)cc1` here?
Its inhibition is 78.8%.

With `O=C(COc1ccc2c(c1)CCC2)Nc1ccccn1` as the compound, how does the inhibition read?
Its inhibition is 95.2%.

For `O=C(N/N=C\c1c(O)ccc2ccccc12)c1cncc(Br)c1`, which inhibition is on record?
Its inhibition is 65.3%.

With `CCC(C)Cn1c(O)cc2nn(-c3nc4ccccc4s3)c(=O)c-2c1C` (stereo not drawn) as the compound, how does the inhibition read?
The inhibition was 99.6%.

Which inhibition does the source give for `COc1cc(OC)c2cc(C(=O)N/N=C/c3ccccc3O)[nH]c2c1` here?
The inhibition was 79.9%.

Which inhibition does the source give for `O=C(CCn1cnc(-c2ccccc2)c1-c1ccccc1)N/N=C/c1ccccc1O` here?
The inhibition was 67.6%.

For `CCCCC(=O)NC(c1ccc(OC)cc1)c1ccc2cccnc2c1O` (stereo not drawn), which inhibition is on record?
The inhibition was 21.2%.

With `CCCC(=O)NC(c1ccc(C(C)C)cc1)c1ccc2cccnc2c1O` (stereo not drawn) as the compound, how does the inhibition read?
Its inhibition is 54.3%.

For `Cc1oc(-c2ccc3c(c2)OCCO3)cc1C(=O)O`, which inhibition is on record?
Its inhibition is 98.6%.

Which inhibition does the source give for `CN(C)c1c([N+](=O)[O-])cc(N2C(=O)C=CC2=O)cc1[N+](=O)[O-]` here?
The inhibition was 98.9%.

For `CC(C)CC1C(=O)N(Cc2cn(Cc3ccco3)nn2)CCS(=O)(=O)N1Cc1ccc(-c2ccc(F)cc2)cc1` (stereo not drawn), which inhibition is on record?
Its inhibition is 60.2%.

For `CCCC(=O)NC(c1ccc(Cl)cc1)c1ccc2cccnc2c1O` (stereo not drawn), which inhibition is on record?
Its inhibition is 70.4%.

Which inhibition does the source give for `CN(O)C(=S)c1ccccc1` here?
Its inhibition is 3.97%.

Which inhibition does the source give for `CS(=O)(=O)Nc1cccc(NC(=O)C2Cc3c(-c4cccc(F)c4)ccnc3O2)c1` (stereo not drawn) here?
The inhibition was 74.9%.
